Test results published in ChEMBL document CHEMBL4513216, “Probing the Open Global Health Chemical Diversity Library for Multistage-Active Starting Points for Next-Generation Antimalarials” (ACS Infect Dis, 2020).
Hit rate of the full screen: of about 68,000 compounds, about 2,700 (4%) showed an effect of 50% or more. Shown is part of a subset that was picked to be rich in strong results.

What follows are molecules tested on Plasmodium berghei (assay: Screen against P. berghei liver stage (PbLuc), transformed with Luciferase, at 2uM). Conditions: tested at 2 uM.
Type: functional, HepG2

| SMILES | INHIBITION [%] |
| --- | --- |
| COc1ccc(C[C@H]2CN(C(=O)c3ccn(C)n3)CC[C@H]2OC)cc1 | 15.57 |
| Cc1cc(NCCOCCS(C)(=O)=O)nc2ccccc12 | 53.16 |
| Cc1n[nH]c(C)c1CCN(C)C(=O)C(c1cccnc1)N1CCOCC1 (stereo not given) | 51.31 |
| NC(=O)c1cc(C2CCCN(CCc3ccccn3)C2)n[nH]1 (stereo not given) | 58.53 |
| CCCn1nc2c(cc1=O)CN(Cc1cc(C)on1)CC2 | -1.79 |
| CN(CCCSc1ccccc1)C(=O)Cn1ncc(N(C)C)cc1=O | 8.2 |
| CNC(=O)[C@H]1C[C@H]2OCC[C@H]2N(Cc2cccc3ccccc23)C1 | 16.6 |
| Cc1ccc(-n2ccnc2-c2cn(C3CCNCC3)nn2)c(Cl)c1 | 36.26 |
| CC(C)(C)c1cn(C2CCN(C(=O)c3cncnc3)CC2)nn1 | 40.83 |
| O=C1CCC2(CCCN(C(=O)Cc3cccnc3)C2)N1 (stereo not given) | 29.3 |
| O=C(Nc1cccnc1)[C@@H]1C[C@H]2OCC[C@H]2N(Cc2ccsc2)C1 | -83.74 |
| COc1cccc(Cl)c1C(C(=O)O)N1CCC(O)(c2cccnc2)CC1 (stereo not given) | -4.09 |
| CCCN1CCN(C(=O)c2scnc2C)CC1 | -21.84 |
| COc1ccc(C(=O)NC(CC(=O)O)c2cccs2)c(OC)c1 (stereo not given) | 7.01 |
| Cn1c(N2CCOCC2)nc2cc(C(=O)N3CCC(O)(CO)C3)ccc21 (stereo not given) | -2.63 |
| COc1ccc(F)cc1C(=O)N1CC(c2ccncc2)C1 | -26.81 |
| CCN(CC1CCCO1)C(=O)Nc1cc(C(N)=O)ccc1OC (stereo not given) | 84.53 |
| Cc1cc(C[S+]([O-])CC(=O)NCc2ccccc2)no1 (stereo not given) | -15.28 |
| CNC(=O)CN1CC[C@H]2CN(C(=O)c3ccc(C)cc3)C[C@H]2C1 | 51.94 |
| O=C(NCc1cccnc1-n1cncn1)c1cc(Cl)ccn1 | 34 |
| O=C(CC1CC1)N1C[C@@H]2CN(c3ccccc3)C(=O)[C@@H]2C1 | 28.2 |
| O=C(N1CCCC1)N1CCC2(CC1)CN(c1cccnc1)C(=O)CO2 | 39.86 |

| SMILES | INHIBITION [%] |
| --- | --- |
| Cn1ccnc1C(O)c1ccccc1N1CCN(Cc2ccsc2)CC1 (stereo not given) | -16.2 |
| CC(CNC(=O)CCCn1cncn1)N1CCc2ccccc2C1 (stereo not given) | -48.63 |
| O=C(COc1ccc(F)cc1F)N1CCOCC(O)(CN2CCCC2)C1 (stereo not given) | 9.43 |
| CCCN1CCC2(C1)c1ccccc1S(=O)(=O)N2Cc1ccccc1 (stereo not given) | 9.87 |
| COCCn1ccnc1C1CCN(C(=O)c2cccc(COC)n2)CC1 | -2.69 |
| CC(C)C(=O)N(C)Cc1nnc2n1CCCCC2 | 21.82 |
| O=C(c1ccco1)N1C[C@@H]2CCN(c3cccnc3)C[C@@H]2C1 | -19.54 |
| O=C(C1CCCOC1)N1CCCc2ccccc21 (stereo not given) | 53.29 |
| Cc1nc(C)n(CC2CCCN2CC(=O)NC2CCOCC2)n1 (stereo not given) | 32.76 |
| N#Cc1ccc(N2CCC3(CC2)CC(Oc2cccnc2)CO3)cc1 (stereo not given) | 38.49 |
| COCC1(C(=O)N2CCC(c3nccn3CC3CC3)CC2)CCC1 | 52.57 |
| Cc1cc(-c2cccc(C(=O)O)c2)nc(C2CCN(C(C)C)CC2)n1 | 24.56 |
| Cc1ccc(CN2C[C@H]3CN(Cc4ccccc4Cl)CCN3C2=O)cc1 | 40.83 |
| Cc1cc(C(C)(O)CNC(=O)C2(C)CCCC2)c(C)o1 (stereo not given) | 65.92 |
| Cc1nc(NCc2ccc(C)o2)cc(C2CCNCC2)n1 | 7.42 |
| COc1cc(N2CCC(c3nccn3Cc3cccnc3)CC2)ncn1 | 5.82 |
| Cc1ncc(CN2CCN(C(=O)N(C)C)[C@@H]3CS(=O)(=O)C[C@@H]32)cn1 | 55.99 |
| COc1ccc(C2=CCN(C(=O)C3CCN(C)C(=O)C3)CC2)cc1 (stereo not given) | 17.39 |
| FC(F)(F)Cn1ccnc1CN1CCCC1c1noc(C2CC2)n1 (stereo not given) | -2.7 |
| COc1ccc(NC(=O)Cc2c(C)nn(C)c2C)cc1F | 18.15 |
| c1coc(CN2CCn3c(COCC4CC4)nnc3C2)c1 | -0.24 |
| CSCCN(C)Cc1ccc(F)cc1C#N | -63.41 |

| SMILES | INHIBITION [%] |
| --- | --- |
| CC(C)n1cc(C(=O)NCCN(C)C)c2n[nH]c(=O)c-2c1 | 9.1 |
| CCNc1nc2cn(-c3ccc(C)c(C)c3)c(=O)c-2c[nH]1 | -5.34 |
| CC(=O)N(C)CC(=O)NCC1(c2c(F)cccc2F)CCCC1 | -41.54 |
| O=C(Cc1ccc(F)cc1)N1CCn2cc(Cn3cncn3)nc2C1 | 37.2 |
| CCc1nc(CN2CCCC(NCCn3cncn3)C2)no1 (stereo not given) | 35.56 |
| Cc1nc2c(C)cccc2cc1C(=O)N1CCC2(CC1)NCCNC2=O | 71.07 |
| CC(C)(C)NC(=O)NC(=O)CN1C=Nc2ccccc2S1(=O)=O | 13.24 |
| CN1CCc2c(C#N)c(NCCc3ccccc3)n3cnnc3c2C1 | -30.35 |
| COC(=O)CC(NC(=O)c1ccccc1OC)c1cccs1 (stereo not given) | 53.58 |
| N#Cc1cccc(N2CCC3(CCC(=O)N(CCCO)C3)CC2)n1 | 58.18 |
| O=C(O)c1ccc(S(=O)(=O)Nc2c(F)cccc2-n2cccn2)cc1 | -21.15 |
| Cc1nc2n(n1)CC(NCC(=O)Nc1cc(C)on1)CC2 (stereo not given) | -2.87 |
| COCC1CN(C(=O)CC2Cc3ccccc3C2)Cc2c1cnn2C (stereo not given) | 56.25 |
| CS(=O)(=O)CCN1CCSCC1c1ccc(Cl)cc1 (stereo not given) | 5.28 |
| Cc1ccn2ncc(C(=O)N3CCCC(n4cccn4)C3)c2n1 (stereo not given) | 5.52 |
| COC(=O)CC(NC(=O)c1ccc(OC)cc1OC)c1cccs1 (stereo not given) | 27.47 |
| OCC1CCCN1c1cc(NCc2cc3ccccc3o2)ncn1 (stereo not given) | -15.36 |
| CCCS(=O)(=O)N1CCCN(CCCOC)CC1 | -14.94 |
| Cc1ccc(C2CCCCCN2CCCS(C)(=O)=O)o1 (stereo not given) | 38.67 |
| CCN(CC)c1nc2sc(C(=O)NCC(=O)OC)cc2s1 | 5.1 |
| CCCNC(=O)c1cc(C2CCCN(Cc3ccccn3)C2)no1 (stereo not given) | 72.41 |
